In all, about 220,000 compounds went through this assay and about 530 (0.24%) were called active. What follows is part of a selection rich in actives, with near analogues and random picks from the rest. Results with a measured potency or affinity are listed apart. Unmarked numbers belong to inactive results. No stated cut-off is given here; in the data, active means inhibition above about 13%; inconclusive means no clear call, values can overlap the other calls; inactive means below that.
Biological target: Bifunctional protein GlmU (Mycobacterium tuberculosis (strain ATCC 25618 / H37Rv)) (UniProt P9WMN3)
Sequence (P9WMN3 whole entry, looked up): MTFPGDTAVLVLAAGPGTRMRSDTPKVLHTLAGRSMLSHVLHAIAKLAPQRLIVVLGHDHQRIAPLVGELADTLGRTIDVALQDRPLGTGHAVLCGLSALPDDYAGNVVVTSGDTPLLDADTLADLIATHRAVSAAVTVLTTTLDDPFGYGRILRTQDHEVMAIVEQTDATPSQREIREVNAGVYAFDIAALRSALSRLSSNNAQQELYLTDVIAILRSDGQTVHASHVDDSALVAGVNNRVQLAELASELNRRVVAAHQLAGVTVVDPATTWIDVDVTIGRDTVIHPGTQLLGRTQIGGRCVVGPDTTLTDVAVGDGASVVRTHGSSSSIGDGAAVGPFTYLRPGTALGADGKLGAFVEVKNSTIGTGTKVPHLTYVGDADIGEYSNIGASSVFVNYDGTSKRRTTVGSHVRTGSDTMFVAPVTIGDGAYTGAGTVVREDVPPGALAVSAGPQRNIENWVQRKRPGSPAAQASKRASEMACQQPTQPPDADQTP
Experiment: inhibition of mycobacterial GlmU enzyme – biochemical, glucosamine-1-phosphate acetyltransferase (AID 1376);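 further: 0% = complete reaction with vehicle and 100% = reaction without substrate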
Conditions: M. tuberculosis GlmU acetyltransferase enzyme assay; hits give high values;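 tested at 30 µM in the primary screen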

Structure (SMILES) | inhibition
COc1ccc2c(c1)c(C(=O)CN1CCC3(CC1)OCCO3)c(C)n2C | 13% (active)
N#CC12CNCC1CN=N2 (stereo unspecified) | 15.5% (active)
COC(=O)CCC(=O)NC(=S)Nc1ccccc1F | -2.07%
O=C(NC1CC1)C1Nc2ccc(OC(F)(F)F)cc2C2C=CCC12 (stereo unspecified) | -0.17%
CCOc1ccc(Nc2nc3ccccc3c(=O)s2)cc1 | 13.8% (active)
O=C(CN(C(=O)c1cc2c(s1)CCC2)C1CCCC1)NCc1cccs1 | 5.33%
O=C(OCC(=O)c1ccc[nH]1)c1ccc(S(=O)(=O)N2CCCCCC2)cc1 | -6.95%
COCCCNC(=O)/C(C#N)=C/c1ccc(F)cc1 | -2.31%
Cc1ccc(C(c2c(O)nc3n(c2=O)CCS3)c2c(O)nc3n(c2=O)CCS3)cc1 | -1.5%
Cc1nnc(SCC(=O)Nc2ccc(-c3nc4ccccc4s3)cc2)s1 | 6.16%
CC1CCc2ccc(F)cc2N1S(=O)(=O)c1cccs1 (stereo unspecified) | 3.23%
COc1cc(C=C2C(=O)c3ccccc3C2=O)ccc1O | 10.6%
CCOC(=O)c1c(C2CC2)csc1NC(=O)COC(=O)c1cnc(Cl)c(Cl)c1 | 4.42%
COc1ccc(NCN2C(=O)C3C4C=CC(C4)C3C2=O)cc1 (stereo unspecified) | 0.26%
Cc1nn(Cc2ccc([N+](=O)[O-])cc2)c(=O)n1N(C)c1ncc(C(F)(F)F)cc1Cl | 13.8% (active)
CCOc1ccc(OCC(=O)c2c(O)c3ccccc3oc2=O)cc1 | 14.2% (active)
CCN(CC(=O)Nc1ccc(OC(F)F)cc1)C1CCCCC1 | 2.82%
O=C(O)c1ccccc1SCc1cn2cc(Br)ccc2n1 | 0.7%
O=C(NCc1cccc(Cl)c1)c1ccc(S(=O)(=O)Nc2cccc(C(F)(F)F)c2)cc1 | 6.21%
O=C(NCc1cccs1)c1cc2c(s1)CCCC2 | 0.13%
Cc1cc(C)n(-c2ccc(C(=O)OCC(=O)Nc3ccc(S(=O)(=O)N4CCOCC4)cc3)cc2)n1 | 12.8% (active)
Cc1ccc(N2CCN(C(=O)Nc3cccc([N+](=O)[O-])c3)CC2C)cc1 (stereo unspecified) | 5.55%
O=C(O)C(c1ccccc1)C1(O)CCCC1 (stereo unspecified) | 13.3% (active)
Cc1ccc(NC(=O)Cn2nnc3ccccc32)cc1 | -1.28%

Structure (SMILES) | inhibition
COc1ccc2nc(NS(=O)(=O)c3ccc(NC(C)=O)cc3)sc2c1 | 4.76%
O=C(CSc1nc2ccccc2[nH]1)Nc1ccccc1N1CCOCC1 | 2.16%
CC(C)OC(=O)c1cccc(C(=O)Nc2cccc(NC(=O)c3cccc(C(=O)OC(C)C)n3)n2)n1 | 2.69%
Nc1c(C(=O)NC2CC2)sc2nc3c(c(-c4ccco4)c12)CC/C3=C/c1ccco1 | 16.9% (active)
COc1ccc(C2CC(c3ccc(F)cc3)Nc3nc(N)nn32)cc1 (stereo unspecified) | 20% (active)
CCCSC1=N/C(=C\c2ccsc2)C(=O)S1 | -1.15%
Cc1ccccc1C(=O)N1CCN(c2ccc([N+](=O)[O-])c(NCc3cccnc3)c2)CC1 | 14.5% (active)
CC(C)(C)C1CCC(=NNC(=O)c2cc3c(s2)CCCC3)CC1 (stereo unspecified) | -4.64%
C/C=C/C(=O)N1CC2(CC(c3cccc(NC(=O)/C(C)=C/C)c3)=NO2)C[C@H]1C(N)=O (stereo partly specified) | 3.31%
CC(C)C1NC(=S)N(C2CCCCC2)C1=O (stereo unspecified) | 1.15%
COc1cc(N=c2ssnc2Cl)cc(OC)c1 | 12.8%
CC1=CC(C)C(C(=O)O)C(C(=O)O)C1 (stereo unspecified) | 4.72%
O=C(CN1CCN(c2ccc(Cl)cc2)CC1)NCc1ccccc1 | 1.83%
Cc1ccc(NC(=O)/C(C#N)=C/c2ccc(Sc3nc(C)cc(C)n3)o2)cc1 | 19.7% (active)
COc1ccc(/C=N/N(Cc2ccccc2)c2ccccc2)cc1O | 6.68%
Cc1ccc(Sc2ccc(/C=C3/C(=O)NN(c4ccccc4)C3=O)o2)cc1 | 4.6%
C(=N/N1CCN(c2ccccc2)CC1)/c1ccncc1 | -0.53%
O=C1CCC/C(=N\NC(=O)c2ccc(CSc3cccc4cccnc34)cc2)C1 | 4.6%
Cc1ccc(NC(=O)CN2C(=O)S/C(=C/c3ccc(O)c([N+](=O)[O-])c3)C2=O)cc1C | 14.8% (active)
O=C(CSc1nnc(-c2ccncc2)n1Cc1ccco1)Nc1nc(-c2ccccc2)cs1 | -0.09%
O=C(c1ccc2c(c1)OCCO2)N1CCN(c2ccc([N+](=O)[O-])cc2)CC1 | -4.31%
COc1ccccc1OCc1ccc(C(=O)NCC2CCCO2)o1 (stereo unspecified) | 1.7%
O=C(c1nnsc1S(=O)(=O)c1ccc(Cl)cc1)N1CCOCC1 | 0.93%
CC1(C(=O)OCC(=O)Nc2ccc3ccccc3c2)CC1(Cl)Cl (stereo unspecified) | 0.98%

Structure (SMILES) | inhibition
CCOc1cc(/C=C2/C(=O)ON=C2C)ccc1OCc1ccccc1F | -0.49%
Cc1ccccc1-c1nnc(SCC#N)o1 | 5.25%
COC(=O)c1cc(OC)cc(O)c1C(=O)c1c(O)cc(C)cc1O | 1.11%
Cc1cc(N2CCN(C(=O)c3ccco3)CC2)n2nc(C)c(-c3ccccc3)c2n1 | 3.95%
COC(=O)Cc1c(C)c2ccc(OCc3nn[nH]n3)c(C)c2oc1=O | 0.72%
CCOc1ccc(C(=O)SC2=NCCS2)cc1 | 8.72%
NC(=O)c1ccccc1NC(=O)CS(=O)(=O)Cc1ccccc1 | 14.6% (active)
CCOc1cc(CNCc2cccs2)ccc1OCC(=O)NC(C)(C)C | 4.39%
O=C(O)CCCN1C(=O)/C(=C/C=C/c2ccco2)SC1=S | 5.29%
COc1ccc(NC(=O)CNc2cccc(C#N)c2)cc1Cl | 0.65%
COc1ccc(/C=N/NC(=O)CCC(=O)Nc2ccccc2)cc1OC | -0.28%
CC1CCN(c2nncc3ccccc23)CC1 | 31.2% (active)
CCc1nnc(NC(=O)CSc2nc(-c3ccccc3)nc3ccccc23)s1 | -1.88%
O=C1c2ccccc2S(=O)(=O)c2cc(C(=O)N3CCN(c4ccccc4)CC3)ccc21 | -0.95%
CC(=O)NC(=O)NC1OC(=O)C(Cl)=C1Cl (stereo unspecified) | 2.53%
CC1CCc2c(sc3ncn(Cc4ccc(C(=O)O)cc4)c(=O)c23)C1 (stereo unspecified) | -5.17%
O=S(=O)(c1ccc(OCC(O)CN2CCN(c3ccc(F)cc3)CC2)cc1)N1CCOCC1 (stereo unspecified) | 3.7%
COc1ccc(CN2C(=O)/C(=C/c3ccc(-c4ccc(Cl)c(C(=O)O)c4)o3)SC2=S)cc1 | 9.33%
Cc1cc(N=NC(=O)c2ccccc2)ccc1O | 1.4%
Cc1ccc(OCC(=O)c2c(O)c3ccccc3oc2=O)cc1C | 0.96%
CC(=O)Nc1ccc2cc3ccc(NC(C)=O)cc3nc2c1 | 29.2% (active)
CCOC(=O)CC1C(=O)NCCN1C(=O)Nc1ccccc1 (stereo unspecified) | -2.01%
N#C/C(=C\c1ccc([N+](=O)[O-])o1)c1nc2ccccc2[nH]1 | -6.95%
CCCCC(=O)Nc1ccc(C(=O)Nc2ccc(S(=O)(=O)Nc3ccc(C)cc3)cc2)cc1 | 3.43%

Structure (SMILES) | inhibition
O=[N+]([O-])c1cccc(/C=N/Nc2ccccn2)c1 | 0.69%
CCCC(=O)Nc1cc(C(=O)O)ccc1S(=O)(=O)c1ccc(Cl)cc1 | 0.49%
O=c1sc(Nc2ccccc2)nc2ccccc12 | 4.04%
O=C1C(Cl)=C(Nc2ccc(F)cc2)C(=O)N1CCc1ccccc1 | -4.15%
COc1cc2c(C#N)c(N3CCCCC3)nc(N)c2c(N)n1 | -2.38%
CC(C)C(=O)N1CCN(c2ccc(NC(=O)c3cccs3)cc2)CC1 | -0.11%
CC(C)(C)c1ccc(/C=N/Nc2cccc(C(=O)O)c2)cc1 | -6.54%
O=C(/C=C/c1ccco1)Nc1ccc(Oc2ccc(Cl)cc2)cc1 | 2.3%
O=C(c1cccs1)N1CCN(c2ncccn2)CC1 | -2.05%
Cc1ccc(S(=O)(=O)N(C)C/N=C(\N)N[N+](=O)[O-])cc1 | -3.35%
Cc1ccc(C2=CSC3=NS(=O)(=O)CCN23)cc1 | -2.55%
O=[N+]([O-])c1cccnc1Oc1cccnc1 | 6.22%
COC(=O)c1nnn(-c2nc(N3CCOCC3)nc(N3CCOCC3)n2)c1C | 0.09%
Cc1cc(Cl)c(OCCN2C(=O)NC(C)(C)C2=O)c(Br)c1 | -1.37%
CCOC(=O)c1cc(-c2ccc(/C=C3/C(=O)NC(=O)C(C#N)=C3C)o2)ccc1Cl | -3.05%
Nc1nc2ccccc2cc1S(=O)(=O)c1ccccc1 | -5.35%
CC1=C(C/C(C)=C/c2ccccc2)/C(=C/CO)[C@@H]2OC(=O)O[C@]2(C)C12CC2 | 3.53%
CC(=O)c1ccc(S(=O)(=O)N2CCNCC2)cc1 | 1.28%
COc1ccc(N2CCN(c3ccc(N)cc3C#N)CC2)cc1 | -1.62%
O=[N+]([O-])c1ccc(Cl)c2c1C1C=CCC1C(c1ccccn1)N2 (stereo unspecified) | 3.42%
O=C(Nc1cccc(C(F)(F)F)c1)c1ccco1 | -3.67%
CCCS(=O)(=O)Nc1cccc(-c2nc3cccnc3s2)c1 | 3.55%
CCCCn1c(SCC(=O)NCc2ccccc2)nc2ccc(N3CCOCC3)cc2c1=O | 14.2% (active)
Oc1cccc(/C=N/NC(=S)Nc2cccnc2)c1O | 5.05%
